Measurements as given in ChEMBL document CHEMBL3988442, “University of Dundee, Small-Polar-MMV Screening Library” (2021).
For some of these results: Measured potencies and affinities stand elsewhere.

Key:
Parameters in all cases: scale not given: direction of the effect not stated beside the values
[1] = target: Protein translocase subunit SecA (Escherichia coli (strain K12)) (UniProt P10408); assay: Assay to Identify E. coli SecA ATPase Inhibitors; assay type: functional; settings: 30 µM
[2] = target: T1, Ubiquitin-activating enzyme e1, putative (Leishmania donovani (strain BPK282A1)) (UniProt E9BSI1); assay: Leishmania donovani Ubiquitin Activating Enzyme (LdE1); assay type: functional; settings: 30 µM
T1 sequence (whole entry): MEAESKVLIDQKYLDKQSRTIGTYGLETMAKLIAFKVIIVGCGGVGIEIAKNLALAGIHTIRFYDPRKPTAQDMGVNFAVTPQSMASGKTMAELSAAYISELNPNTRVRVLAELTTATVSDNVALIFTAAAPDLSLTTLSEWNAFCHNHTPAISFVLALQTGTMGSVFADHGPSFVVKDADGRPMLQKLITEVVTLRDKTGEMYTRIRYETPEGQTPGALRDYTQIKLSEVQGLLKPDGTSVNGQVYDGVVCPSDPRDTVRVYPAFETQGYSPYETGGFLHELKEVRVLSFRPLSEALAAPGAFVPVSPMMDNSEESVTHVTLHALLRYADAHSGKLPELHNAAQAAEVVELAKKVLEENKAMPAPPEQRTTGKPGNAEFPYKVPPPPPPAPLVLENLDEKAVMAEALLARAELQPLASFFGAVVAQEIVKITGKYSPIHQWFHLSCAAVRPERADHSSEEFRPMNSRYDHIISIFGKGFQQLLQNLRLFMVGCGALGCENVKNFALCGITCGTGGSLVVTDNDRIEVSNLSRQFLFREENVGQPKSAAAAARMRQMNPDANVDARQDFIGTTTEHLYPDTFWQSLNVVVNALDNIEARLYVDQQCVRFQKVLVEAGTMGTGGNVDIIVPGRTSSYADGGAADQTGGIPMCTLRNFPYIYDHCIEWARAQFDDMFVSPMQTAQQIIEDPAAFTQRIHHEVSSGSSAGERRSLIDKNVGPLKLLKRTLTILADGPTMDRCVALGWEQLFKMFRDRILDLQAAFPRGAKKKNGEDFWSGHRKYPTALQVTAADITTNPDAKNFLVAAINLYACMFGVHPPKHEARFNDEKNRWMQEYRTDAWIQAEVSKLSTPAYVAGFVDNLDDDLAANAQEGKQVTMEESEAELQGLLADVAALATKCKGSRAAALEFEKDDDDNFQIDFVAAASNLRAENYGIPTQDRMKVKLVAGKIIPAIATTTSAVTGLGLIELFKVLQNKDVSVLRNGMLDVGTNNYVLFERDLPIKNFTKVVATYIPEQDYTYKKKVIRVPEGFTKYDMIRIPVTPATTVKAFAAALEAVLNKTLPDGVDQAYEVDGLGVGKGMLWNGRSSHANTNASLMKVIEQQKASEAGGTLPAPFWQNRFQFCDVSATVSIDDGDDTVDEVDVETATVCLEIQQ

[3] = target: AMP-activated protein kinase, AMPK (Homo sapiens) (UniProt P54646+O43741+P54619+Q9UGJ0+Q9Y478+Q13131+Q9UGI9); assay: AMP-dependent Kinase enzyme assay. An in vitro enzyme assay that detects ADP turnover that is directly proportional to AMPK activity. This uses naive AMPK that is activated during the assay with MK-8722; assay type: functional; settings: 30 µM
[4] = target: Sialic acid-binding Ig-like lectin 9 (Homo sapiens) (UniProt Q9Y336); assay: Hs-Siglec9 ALPHAscreen SOP 20170721; settings: 10 µM
Sequence of Sialic acid-binding Ig-like lectin 9 (Homo sapiens) (Q9Y336 whole entry): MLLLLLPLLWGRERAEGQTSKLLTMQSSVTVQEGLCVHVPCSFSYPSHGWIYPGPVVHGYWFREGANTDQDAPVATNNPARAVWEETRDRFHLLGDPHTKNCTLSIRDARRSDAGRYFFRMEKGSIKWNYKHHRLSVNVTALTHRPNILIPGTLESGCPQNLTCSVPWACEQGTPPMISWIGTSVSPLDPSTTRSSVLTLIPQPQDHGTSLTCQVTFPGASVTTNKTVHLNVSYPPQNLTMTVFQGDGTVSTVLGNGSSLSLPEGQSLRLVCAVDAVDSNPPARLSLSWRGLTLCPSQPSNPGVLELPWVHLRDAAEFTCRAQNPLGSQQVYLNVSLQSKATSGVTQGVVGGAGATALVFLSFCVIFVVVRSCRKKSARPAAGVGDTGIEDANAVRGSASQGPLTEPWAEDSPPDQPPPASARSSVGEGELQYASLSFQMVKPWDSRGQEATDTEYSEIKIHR

[5] = test system: Trypanosoma cruzi; assay: Trypanosoma cruzi phosphomannomutase and mannose-1-phosphate guanylyltransferase assay; assay type: functional; settings: 10 µM
[6] = target: T2, Arginase-2, mitochondrial (Homo sapiens) (UniProt P78540); assay: in vitro enzyme assay to detect the production of urea directly proportional to the activity of Arginase II; assay type: functional; settings: 33.3 µM; also: in the data most compounds retested in dose-response had high values
T2 sequence (whole entry): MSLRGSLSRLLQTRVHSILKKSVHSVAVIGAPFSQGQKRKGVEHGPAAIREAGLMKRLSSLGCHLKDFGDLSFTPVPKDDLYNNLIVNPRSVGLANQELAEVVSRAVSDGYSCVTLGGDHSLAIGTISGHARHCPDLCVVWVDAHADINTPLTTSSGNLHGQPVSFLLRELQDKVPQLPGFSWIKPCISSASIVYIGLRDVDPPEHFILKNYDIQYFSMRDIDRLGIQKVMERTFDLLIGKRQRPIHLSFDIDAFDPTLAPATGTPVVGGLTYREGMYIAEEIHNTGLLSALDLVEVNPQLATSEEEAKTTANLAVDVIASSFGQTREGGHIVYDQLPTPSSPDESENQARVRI

[7] = target: T3, Proteasome subunit beta (Trypanosoma cruzi) (UniProt O96673); assay: Trypanosoma cruzi proteasome chymotrypsin-like activity (TcProtChymo) assay.; also: in the data most compounds retested in dose-response had high values; assay type: functional; settings: 9.37 µM
T3 sequence (whole entry): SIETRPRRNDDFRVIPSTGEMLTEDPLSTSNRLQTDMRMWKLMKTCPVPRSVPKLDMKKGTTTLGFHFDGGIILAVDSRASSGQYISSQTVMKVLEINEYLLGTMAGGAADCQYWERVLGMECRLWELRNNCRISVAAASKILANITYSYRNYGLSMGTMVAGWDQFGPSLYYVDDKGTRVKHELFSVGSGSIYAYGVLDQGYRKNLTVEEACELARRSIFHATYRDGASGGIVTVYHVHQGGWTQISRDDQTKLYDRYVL

[8] = species on record: Homo sapiens; assay: To identify inhibition of the IFN signalling (Jak-Stat) pathway via expression of an eGFP reporter gene under the control of an IFN-stimulated response element (ISRE) containing MxA promoter.; assay type: functional; settings: 30 µM
[9] = target: T4, Tyrosyl-tRNA synthetase, putative (Trypanosoma cruzi (strain CL Brener)) (UniProt Q4DSP6); assay: Trypanosoma cruzi tyrosyl tRNA synthetase (TcYRS) _High Tyrosine SOP; assay type: functional; settings: 30 µM; also: in the data most compounds retested in dose-response had high values
T4 sequence (whole entry): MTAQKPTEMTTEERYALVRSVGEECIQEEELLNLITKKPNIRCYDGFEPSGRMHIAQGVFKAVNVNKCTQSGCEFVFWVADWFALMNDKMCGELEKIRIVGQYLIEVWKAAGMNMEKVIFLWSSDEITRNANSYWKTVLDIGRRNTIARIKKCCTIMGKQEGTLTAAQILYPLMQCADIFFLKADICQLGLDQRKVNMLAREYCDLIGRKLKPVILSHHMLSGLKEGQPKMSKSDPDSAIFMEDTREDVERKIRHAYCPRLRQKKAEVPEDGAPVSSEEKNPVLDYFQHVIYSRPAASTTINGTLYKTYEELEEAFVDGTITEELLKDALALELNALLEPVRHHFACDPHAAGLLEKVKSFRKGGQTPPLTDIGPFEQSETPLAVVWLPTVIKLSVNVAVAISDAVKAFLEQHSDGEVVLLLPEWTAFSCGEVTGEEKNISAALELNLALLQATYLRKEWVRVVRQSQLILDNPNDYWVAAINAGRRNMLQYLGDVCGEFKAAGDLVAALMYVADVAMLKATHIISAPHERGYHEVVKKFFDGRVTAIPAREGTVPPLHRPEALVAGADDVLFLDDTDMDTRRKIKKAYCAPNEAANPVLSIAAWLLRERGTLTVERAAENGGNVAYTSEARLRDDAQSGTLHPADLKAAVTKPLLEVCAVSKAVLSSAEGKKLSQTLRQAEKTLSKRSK

[10] = target: T4, Tyrosyl-tRNA synthetase, putative (Trypanosoma cruzi (strain CL Brener)); assay: Trypanosoma cruzi tyrosyl tRNA synthetase (TcYRS) SOP; assay type: functional; settings: 30 µM
[11] = target: Chromo domain-containing protein 1 (Saccharomyces cerevisiae (strain ATCC 204508 / S288c) (Baker's yeast)) (UniProt P32657); assay: ScCHD-1 Enzyme Inhibition Assay; assay type: functional; settings: 30 µM; also: in the data most compounds retested in dose-response had high values
Sequence of Chromo domain-containing protein 1 (Saccharomyces cerevisiae (strain ATCC 204508 / S288c) (Baker's yeast)) (P32657 whole entry, the tested form may be a part): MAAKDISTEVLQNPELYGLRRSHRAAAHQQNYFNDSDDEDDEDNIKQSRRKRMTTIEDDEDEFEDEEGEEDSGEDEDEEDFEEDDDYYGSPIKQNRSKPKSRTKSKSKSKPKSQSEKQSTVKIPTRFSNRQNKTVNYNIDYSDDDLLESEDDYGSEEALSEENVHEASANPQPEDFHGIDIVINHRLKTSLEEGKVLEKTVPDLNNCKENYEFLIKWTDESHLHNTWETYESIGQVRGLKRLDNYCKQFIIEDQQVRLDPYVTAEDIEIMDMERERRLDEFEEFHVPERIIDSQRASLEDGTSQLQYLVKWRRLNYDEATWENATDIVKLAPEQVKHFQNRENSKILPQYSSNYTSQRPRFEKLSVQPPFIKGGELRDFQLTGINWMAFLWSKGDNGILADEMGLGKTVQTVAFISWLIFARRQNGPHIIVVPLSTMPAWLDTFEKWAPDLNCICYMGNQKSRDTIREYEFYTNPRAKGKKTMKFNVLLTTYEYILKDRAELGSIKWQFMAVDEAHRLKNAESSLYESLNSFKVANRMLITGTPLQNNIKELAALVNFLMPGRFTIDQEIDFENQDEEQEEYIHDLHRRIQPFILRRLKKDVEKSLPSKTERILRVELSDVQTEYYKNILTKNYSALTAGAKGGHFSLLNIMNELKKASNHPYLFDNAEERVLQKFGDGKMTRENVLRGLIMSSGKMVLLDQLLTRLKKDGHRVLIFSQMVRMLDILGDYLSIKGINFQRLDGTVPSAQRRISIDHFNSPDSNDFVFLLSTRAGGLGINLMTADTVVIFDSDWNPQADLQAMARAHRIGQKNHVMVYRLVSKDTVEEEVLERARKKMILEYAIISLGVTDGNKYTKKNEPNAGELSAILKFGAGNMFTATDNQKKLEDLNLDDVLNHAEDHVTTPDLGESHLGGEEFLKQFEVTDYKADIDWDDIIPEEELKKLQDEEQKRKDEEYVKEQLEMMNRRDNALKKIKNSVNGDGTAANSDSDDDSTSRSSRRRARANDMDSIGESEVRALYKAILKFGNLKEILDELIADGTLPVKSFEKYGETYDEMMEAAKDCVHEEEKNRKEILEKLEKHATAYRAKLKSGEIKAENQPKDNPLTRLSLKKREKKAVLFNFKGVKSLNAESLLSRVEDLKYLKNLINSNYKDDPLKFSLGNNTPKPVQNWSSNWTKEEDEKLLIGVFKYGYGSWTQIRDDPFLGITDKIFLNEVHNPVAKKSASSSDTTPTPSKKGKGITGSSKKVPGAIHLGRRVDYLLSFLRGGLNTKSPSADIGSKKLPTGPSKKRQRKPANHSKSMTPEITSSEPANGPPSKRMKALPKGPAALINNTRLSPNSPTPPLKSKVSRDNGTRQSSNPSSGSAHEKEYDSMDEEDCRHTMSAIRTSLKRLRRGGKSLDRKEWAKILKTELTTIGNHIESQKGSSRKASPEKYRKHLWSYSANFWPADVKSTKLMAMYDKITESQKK

Sequence of Protein translocase subunit SecA (Escherichia coli (strain K12)) (P10408 whole entry): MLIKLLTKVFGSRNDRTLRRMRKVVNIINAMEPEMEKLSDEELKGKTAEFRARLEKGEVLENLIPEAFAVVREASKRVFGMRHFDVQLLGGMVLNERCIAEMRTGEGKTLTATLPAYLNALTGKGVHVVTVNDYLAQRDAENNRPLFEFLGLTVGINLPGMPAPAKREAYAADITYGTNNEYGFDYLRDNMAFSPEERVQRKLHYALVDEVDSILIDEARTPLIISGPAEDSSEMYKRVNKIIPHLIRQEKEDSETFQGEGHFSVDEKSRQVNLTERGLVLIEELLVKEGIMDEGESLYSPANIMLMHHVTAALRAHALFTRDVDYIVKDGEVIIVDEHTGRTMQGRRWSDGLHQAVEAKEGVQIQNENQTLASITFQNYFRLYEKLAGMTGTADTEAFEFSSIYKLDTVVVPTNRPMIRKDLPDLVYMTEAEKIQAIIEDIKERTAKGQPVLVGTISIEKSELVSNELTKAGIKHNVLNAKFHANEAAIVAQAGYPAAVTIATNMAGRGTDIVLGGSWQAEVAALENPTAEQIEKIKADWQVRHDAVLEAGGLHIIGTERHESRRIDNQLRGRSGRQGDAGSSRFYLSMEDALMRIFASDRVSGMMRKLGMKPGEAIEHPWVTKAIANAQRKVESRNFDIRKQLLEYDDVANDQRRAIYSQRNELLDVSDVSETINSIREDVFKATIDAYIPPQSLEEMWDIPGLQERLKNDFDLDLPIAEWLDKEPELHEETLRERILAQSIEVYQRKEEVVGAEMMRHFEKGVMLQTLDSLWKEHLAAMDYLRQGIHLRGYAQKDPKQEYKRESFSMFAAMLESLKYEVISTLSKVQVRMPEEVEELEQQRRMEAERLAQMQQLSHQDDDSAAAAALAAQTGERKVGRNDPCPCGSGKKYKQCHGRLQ

Row | Compound | Percent Effect [1] [%] | Percent Effect [2] [%] | Percent Effect [3] [%] | Percent Effect [4] [%] | Percent Effect [5] [%] | Percent Effect [6] [%] | Percent Effect [7] [%] | Percent Effect [8] [%] | Percent Effect [9] [%] | Percent Effect [10] [%] | Percent Effect [11] [%]
1 | COc1ccc(NC(=O)CNc2cccc3c2CCCC3)c(OC)c1 | -6.64 | -2.7 | -0.0771 | 0.268 | -5.57 | -3.23 | 6.95 | -3.03 | -6.45 | -11.1 | -3.27
2 | Cn1ccnc1CN1CCN(CC(=O)NCC(F)(F)F)CC1 | -2.81 | 5.41 | -5.23 | 3.2 | -0.66 | -4.01 | 0 | 11.1 | 0.493 | 6.17 | -3
3 | O=C([C@@H]1CCO[C@@H]2CCN(Cc3cccnc3)C[C@H]21)N1CCCCO1 | -2.75 | 14.7 | 2.91 | 5.02 | -1.57 | -6.51 | 11.5 | 17.3 | 4.23 | 7.69 | -7.97
4 | Cc1nc(CN2CCOC(Cn3cncn3)C2)nc2ccccc12 (stereo unspecified) | -1.64 | -2.6 | 3.13 | 0.385 | 3.04 | -1.05 | 9.62 | -20.1 | 5.71 | 0 | -15.8
5 | COCCn1nc(C(=O)N2CCCC2c2cccc(F)c2)ccc1=O (stereo unspecified) | -0.858 | 5.41 | -0.552 | 11.3 | 2.9 | 10 | 8.1 | -4.91 | -0.529 | -2.44 | -0.976
6 | Cc1nc(O)c2nnn(C[C@H]3CCCN3C(=O)CCC3CCCC3)c2n1 | -1.52 | -4.05 | 9.5 | -1.58 | -1.78 | -1.62 | 2.5 | -0.726 | -1.07 | -1.3 | 13.7
7 | C[S+]([O-])c1nncn1CC(=O)c1ccc2c(c1)CCO2 (stereo unspecified) | -5.7 | 8.11 | -3.44 | 36.4 | 3.23 | 26.6 | 12.4 | -10.5 | 3.23 | 16.1 | -9.11
8 | Cn1ncc2c(=O)[nH]c(CN3CCCC3Cc3ccccc3)nc21 (stereo unspecified) | -2.29 | 15.8 | -0.517 | 3.61 | 9.62 | -3.24 | 2.28 | 9.4 | 8.37 | 18.5 | -6.42
9 | CN(C)S(=O)(=O)N1CCC2(CCCN(Cc3ccc(F)cc3)C2=O)C1 (stereo unspecified) | -4.94 | 8.22 | -3.06 | 5.14 | 5.16 | 2.4 | 5.22 | 4 | 5.21 | -1.24 | -6.71
10 | O=C(NCCOCC(F)(F)F)c1ccc(-c2ccco2)[nH]c1=O | -1.86 | 8.11 | 3.08 | 3.06 | -6.13 | -0.802 | 8.29 | 19.7 | 6.4 | 11.1 | -6.31
11 | O=C1CN(Cc2nnc(-c3ccc(Br)o3)o2)CCN1 | -0.248 | 4.17 | -1.21 | -1.55 | 0.486 | 1.32 | 21.2 | -4.7 | 7.37 | 0 | -3.99
